Some compounds were tested as several samples or in several runs, with calls that do not always agree. The source made the active and inactive calls. Rule for the calls: active = hit-call score of the fitted dose curve at least 0.9, where 1 is the maximum; inactive = score below 0.9.

Our source for the AC50 and outcome values is PubChem BioAssay (EPA / NIEHS).

Read-out in assay [1]: Human Leukocyte Antigen - DR isotype (HLADR), HLA-DRA (gene 3122)
The assay is described as follows: BSK_BE3C_HLADR: BioMAP Diversity Plus: BE3C Assay for Human Leukocyte Antigen - DR isotype (HLADR) Biomarker Activity (AID 2283032). The settings on record: primary human bronchial epithelial cells; actives raise or lower the signal. The procedure, abridged:
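BioMAP BE3C format: human bronchial epithelium, 24 h compound treatment, ELISA detection of HLA-DR, with bidirectional analysis relative to DMSO.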

Read-out in assay [2]: Vascular cell adhesion molecule 1 (VCAM1), VCAM1 (gene 7412)
Nature of the assay: BSK_4H_VCAM1: BioMAP Diversity Plus: 4H Assay for Vascular cell adhesion molecule 1 (VCAM1) Biomarker Activity (AID 2283033).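 For outcome: cell-surface VCAM-1 protein measured by ELISA.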 The following applies: primary human endothelial cells (HUVEC); actives raise or lower the signal. The procedure, abridged: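 In this human endothelial (HUVEC) system, biomarker ELISA was run 24 h after compound addition, and total protein in parallel wells was assessed by SRB at 560 nm; DMSO served as negative control.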

Read-out in assay [3]: Interferon-gamma inducible Protein 10 (IP10), CXCL10 (gene 3627)
Nature of the assay: BSK_BE3C_IP10: BioMAP Diversity Plus: BE3C Assay for Interferon-gamma inducible Protein 10 (IP10) Biomarker Activity (AID 2283034). The settings on record: primary human bronchial epithelial cells; actives raise or lower the signal. In short, it runs like this: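 BE3C cells (human bronchial epithelial, primary); 24 h exposure; ELISA for IP-10; DMSO-referenced bidirectional fit.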

Read-out in assay [4]: Monokine induced gamma interferon (MIG), CXCL9 (gene 4283)
The assay is described as follows: BSK_BE3C_MIG: BioMAP Diversity Plus: BE3C Assay for Monokine induced gamma interferon (MIG) Biomarker Activity (AID 2283035).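 For outcome: MIG protein measured by ELISA in BE3C cultures after 24 h of dosing.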 The following applies: primary human bronchial epithelial cells; actives raise or lower the signal. The procedure, abridged:
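ELISA quantified MIG after 24 h exposure of primary bronchial epithelial cultures, analysed in both directions relative to DMSO. Cytotoxicity tracked in parallel cultures by sulforhodamine B staining.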

Read-out in assay [5]: Transforming growth factor beta 1 (TGFb1), TGFB1 (gene 7040)
The assay is described as follows: BSK_BE3C_TGFb1: BioMAP Diversity Plus: BE3C Assay for Transforming growth factor beta 1 (TGFb1) Biomarker Activity (AID 2283036;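 for outcome: TGF-b1 protein level measured by ELISA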). The following applies: primary human bronchial epithelial cells; actives raise or lower the signal. In short, it runs like this:
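TGF-b1 measured via ELISA, 24 h after chemical dosing of human bronchial epithelial cells (BE3C). Overt cytotoxicity assessed in parallel by SRB (0.1%, TCA-fixed, 560 nm); analysis bidirectional relative to DMSO.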

Read-out in assay [6]: Plasminogen activator inhibitor-1 (PAI1), SERPINE1 (gene 5054)
Nature of the assay: BSK_BE3C_PAI1: BioMAP Diversity Plus: BE3C Assay for Plasminogen activator inhibitor-1 (PAI1) Biomarker Activity (AID 2283037). The settings on record: primary human bronchial epithelial cells; actives raise or lower the signal. The procedure, abridged:
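In this multiplexed primary-cell system, bronchial epithelial cells receive test chemical and are sampled at 24 h. PAI-1 is read by ELISA, with DMSO serving as negative control for bidirectional fitting.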

Read-out in assay [7]: urokinase plasminogen activator (uPA), PLAU (gene 5328)
Nature of the assay: BSK_BE3C_uPA: BioMAP Diversity Plus: BE3C Assay for urokinase plasminogen activator (uPA) Biomarker Activity (AID 2283038).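 For outcome: uPA protein level quantified by ELISA in cell cultures; uPA read one day after compound addition.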 The settings on record: primary human bronchial epithelial cells; actives raise or lower the signal. In short, it runs like this: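 Measured by ELISA: uPA from human primary bronchial epithelial cells 24 h after chemical treatment. Values derive from bidirectional curve fitting with DMSO serving as negative control. Total protein by SRB staining in parallel wells flagged overt cytotoxicity.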

Read-out in assay [8]: Urokinase-type plasminogen activator receptor (uPAR), PLAUR (gene 5329)
Nature of the assay: BSK_BE3C_uPAR: BioMAP Diversity Plus: BE3C Assay for Urokinase-type plasminogen activator receptor (uPAR) Biomarker Activity (AID 2283039).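 For outcome: uPAR protein level measured by ELISA on the cells; cells exposed to compound for one day before measurement.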 The following applies: primary human bronchial epithelial cells; actives raise or lower the signal. The procedure, abridged:
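Chemically treated human bronchial epithelial cells (lung primary) are assayed for uPAR by ELISA after 24 h, with data fitted in both directions using DMSO as negative control.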

Read-out in assay [9]: Interleukin-6 (IL6), IL6 (gene 3569)
Nature of the assay: BSK_CASM3C_IL6: BioMAP Diversity Plus: CASM3C Assay for Interleukin-6 (IL6) Biomarker Activity for (AID 2283040). The settings on record: primary human coronary artery smooth muscle cells; actives raise or lower the signal.

Read-out in assay [10]: Tissue plasminogen activator (tPA), PLAT (gene 5327)
Nature of the assay: BSK_BE3C_tPA: BioMAP Diversity Plus: BE3C Assay for Tissue plasminogen activator (tPA) Biomarker Activity (AID 2283041).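 For outcome: tPA level quantified by ELISA one day after compound addition.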 The following applies: primary human bronchial epithelial cells; actives raise or lower the signal. The procedure, abridged: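 Using human lung primary bronchial epithelial cells, tPA was measured by ELISA 24 h after dosing; data fitted relative to DMSO.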

Read-out in assay [11]: Interleukin-8 (IL8), CXCL8 (gene 3576)
Nature of the assay: BSK_CASM3C_IL8: BioMAP Diversity Plus: CASM3C Assay for Interleukin-8 (IL8) Biomarker Activity (AID 2283042).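 Note: IL-8 protein level quantified by ELISA.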 The following applies: primary human coronary artery smooth muscle cells; actives raise or lower the signal.

Read-out in assay [12]: Human Leukocyte Antigen - DR isotype (HLADR), HLA-DRA (gene 3122)
Nature of the assay: BSK_CASM3C_HLADR: BioMAP Diversity Plus: CASM3C Assay for Human Leukocyte Antigen - DR isotype (HLADR) Biomarker Activity (AID 2283043).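 Note: cell-surface HLA-DR protein level quantified by ELISA.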 The settings on record: primary human coronary artery smooth muscle cells; actives raise or lower the signal.

Read-out in assay [13]: Macrophage colony-stimulating factor (MCSF), CSF1 (gene 1435)
The assay is described as follows: BSK_CASM3C_MCSF: BioMAP Diversity Plus: CASM3C Assay for Macrophage colony-stimulating factor (MCSF) Biomarker Activity (AID 2283044).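 Note: M-CSF protein amount quantified by ELISA after 24 h exposure.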 The settings on record: primary human coronary artery smooth muscle cells; actives raise or lower the signal.

Read-out in assay [14]: Low-density lipoprotein receptor (LDLR), LDLR (gene 3949)
Nature of the assay: BSK_CASM3C_LDLR: BioMAP Diversity Plus: CASM3C Assay for Low-density lipoprotein receptor (LDLR) Biomarker Activity (AID 2283045).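 Note: LDLR protein level on the cell surface quantified by ELISA.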 The settings on record: primary human coronary artery smooth muscle cells; actives raise or lower the signal.

Read-out in assay [15]: Monocyte Chemoattractant Protein-1 (MCP1), CCL2 (gene 6347)
The assay is described as follows: BSK_CASM3C_MCP1: BioMAP Diversity Plus: CASM3C Assay for Monocyte Chemoattractant Protein-1 (MCP1) Biomarker Activity (AID 2283046).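 Note: MCP-1 level quantified by ELISA 24 h after dosing.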 The following applies: primary human coronary artery smooth muscle cells; actives raise or lower the signal.

A short description of assay [16]: BSK_CASM3C_Proliferation: Cell Proliferation Assessment in the BioMAP Diversity Plus: CASM3C Assay (AID 2283047).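 Note: sulforhodamine B total protein stain as relative cell number at 560 nm; sub-confluent cells exposed 48 h before staining; fitted both ways against DMSO so gain or loss of cell number.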 The following applies: primary human coronary artery smooth muscle cells.
Read-out in assay [17]: Monokine induced gamma interferon (MIG), CXCL9 (gene 4283)
Nature of the assay: BSK_CASM3C_MIG: BioMAP Diversity Plus: CASM3C Assay for Monokine induced gamma interferon (MIG) Biomarker Activity (AID 2283048).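 Note: MIG protein level measured by ELISA.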 The following applies: primary human coronary artery smooth muscle cells; actives raise or lower the signal.

Read-out in assay [18]: serum amyloid A (SAA), SAA1 (gene 6288)
The assay is described as follows: BSK_CASM3C_SAA: BioMAP Diversity Plus: CASM3C Assay for serum amyloid A (SAA) Biomarker Activity (AID 2283049).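 Note: SAA protein level quantified by ELISA.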 The settings on record: primary human coronary artery smooth muscle cells; actives raise or lower the signal.

Assay [19] is described as follows: BSK_CASM3C_SRB: Viability Assessment in the BioMAP Diversity Plus: CASM3C Assay (AID 2283050).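 Note: total protein by SRB staining as cytotoxicity measure in parallel cultures.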 The following applies: primary human coronary artery smooth muscle cells.
Read-out in assay [20]: Thrombomodulin, THBD (gene 7056)
The assay is described as follows: BSK_CASM3C_Thrombomodulin: BioMAP Diversity Plus: CASM3C Assay for Thrombomodulin Biomarker Activity (AID 2283051).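 Note: thrombomodulin protein level measured by ELISA 24 h after dosing.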 The following applies: primary human coronary artery smooth muscle cells; actives raise or lower the signal.

For the compound `CCCCCCCCCCCCN1CCCC1=O`, the AC50 in assay [1] is 26.2 µM (active); in [2], 34.2 µM (active); in assay [3] it was 30.6 µM (active); in assay [4] it was 35.2 µM (active); in assay [5] it was 20 µM (active); in assay [6], 31.8 µM (active). Also, the AC50 in assay [7] is 35.1 µM (active); in [8] it was 32.4 µM (active); in assay [10], 15.4 µM (active); in assay [16], 32.7 µM (active); in [19], 27.4 µM (active); in assay [20], 27.9 µM (active). Besides, the result in assay [9], in assay [11], in assay [12], in assay [13], in [14] and in [15] was inactive. Further, the result in assay [17] and in assay [18] was inactive.

As for `C=C(C)C(=O)OCCC(F)(F)C(F)(F)C(F)(F)C(F)(F)C(F)(F)C(F)(F)F`, the result in assay [1], in assay [2], in assay [3], in assay [4], in assay [5] and in assay [6] was inactive. In addition, the result in assay [7], in assay [8], in assay [9], in [10], in [11] and in assay [12] was inactive. In addition, the result in assay [13], in [14], in [15], in [16], in assay [17] and in assay [18] was inactive. In addition, the outcome in assay [19] and in assay [20] was inactive. In addition, the AC50 in assay [9] is 20 µM (active); in assay [10], 3.97 µM (active); in [12] it was 20 µM (active); in [14], 12.1 µM (active); in assay [16], 13.5 µM (active).

Regarding `COCC(C)OCC(C)O` (stereo not given), the outcome in assay [1], in assay [2], in assay [3], in [4], in assay [5] and in assay [6] was inactive. Further, the outcome in [7], in assay [8], in assay [9], in assay [10], in [11] and in [12] was inactive. For the same compound, the result in assay [13], in assay [14], in assay [15], in assay [16], in assay [17] and in assay [18] was inactive. For the same compound, the result in [19] and in assay [20] was inactive.

As to `ClC1=C(Cl)C(Cl)(Cl)C(Cl)=C1Cl`, the AC50 is 6.39 µM (active) in [1]; 6.5 µM (active) in assay [2]; 6.61 µM (active) in assay [3]; 10.1 µM (active) in assay [4]; 5.53 µM (active) in assay [5]; 5.25 µM (active) in [6]. Also, the AC50 in assay [7] is 7.28 µM (active); in [8], 8.37 µM (active); in assay [9] it was 5.48 µM (active); in assay [10], 6.77 µM (active); in assay [11], 9.09 µM (active); in assay [12], 4.27 µM (active). Moreover, the AC50 was 6.59 µM (active) in assay [13]; 5.87 µM (active) in [14]; 7.68 µM (active) in assay [15]; 2.76 µM (active) in assay [16]; 7.3 µM (active) in assay [17]; 6.33 µM (active) in [18]. The AC50 in assay [19] is 7.64 µM (active). For the same compound, in assay [20], the result was inactive.

As to `CC(C)(C)CC(C)(C)c1ccc(O)c(-n2nc3ccccc3n2)c1`, the result in assay [1], in assay [2], in [3], in assay [4], in assay [5] and in assay [6] was inactive. The outcome in assay [7], in [8], in assay [9], in assay [10], in assay [11] and in assay [15] was inactive. Moreover, the result in assay [17] and in [19] was inactive. For the same compound, the AC50 was 15.7 µM (active) in assay [12]; 28.8 µM (active) in assay [13]; 20 µM (active) in assay [14]; 29.8 µM (active) in assay [16]; 32.4 µM (active) in assay [18]; 22.7 µM (active) in assay [20].

In general, AC50 refers to the midpoint of the concentration-response curve, whichever way the signal moves.
